# Laboratory results published in PubChem BioAssay (NCATS).
# Unmarked numbers belong to inactive results. For part of these data: Results with a measured potency or affinity are listed apart. Calls of active or inactive are those of the source.
# What was measured:
# [1] = Ebola virus entry assay, green fluorescence channel
# [2] = Ebola virus entry assay, blue channel fluorescence
# [3] = Ebola virus entry assay, green fluorescence channel; remark: listed apart in the source
# [4] = Ebola virus entry assay, ratio channel readout
# [5] = Ebola virus entry assay, blue channel fluorescence; remark: listed apart in the source
# [6] = Ebola virus entry assay, ratio channel
# [7] = Ebola virus entry assay, green channel fluorescence
# [8] = Ebola virus entry assay, blue channel fluorescence; remark: listed apart in the source
# [9] = Ebola virus entry assay, reporter ratio channel; AC50: Channel type: primary unless noted; outcome: Channel type: primary unless noted
# [10] = Ebola virus entry assay, blue channel (ratio component)
# For efficacy in this document: 0% is about no effect.
Structure (SMILES),efficacy [1] [%],outcome [2],outcome [3],outcome [4],AC50 [5],outcome [6],outcome [7],outcome [8],AC50 [9],outcome [5],outcome [9],outcome [10],AC50 [2],AC50 [4],AC50 [6]
Nc1ccc(O)c(C(=O)O)c1,18.3,inactive,inactive,inactive,28.2 µM (active),inactive,inactive,inactive,31.6 µM (active),,,,,,
O[C@@H]1CO[C@H]2[C@@H]1OC[C@@H]2O,15.8,inactive,inactive,inactive,,inactive,inactive,inactive,,inactive,inactive,inactive,,,
Nc1nc(=S)c2[nH]cnc2[nH]1,-27.5,inactive,inactive,inactive,,inactive,inactive,inactive,,inactive,inactive,inactive,,,
O=c1n(CCCN2CCN(c3cccc(Cl)c3)CC2)nc2ccccn12,33.5,inactive,inactive,inactive,,inactive,inactive,inactive,,inactive,inactive,inactive,,,
CCCCNc1ccc(C(=O)OCCOCCOCCOCCOCCOCCOCCOCCOCCOC)cc1,14,inactive,inactive,inactive,,inactive,inactive,inactive,,inactive,inactive,inactive,,,
Cc1ccc(C)c(OCCCC(C)(C)C(=O)O)c1,-13.5,inactive,inactive,inactive,,inactive,inactive,inactive,,inactive,inactive,,,,
O=P(O)(O)C(O)(Cc1cccnc1)P(=O)(O)O,-17.5,inactive,inactive,inactive,,inactive,inactive,inactive,,inactive,inactive,inactive,,,
Nc1ncn([C@@H]2O[C@H](CO)[C@@H](O)[C@H]2O)c(=O)n1,-20.9,inactive,inactive,inactive,,inactive,inactive,inactive,,inactive,inactive,inactive,,,
COc1c(C)c2c(c(O)c1C/C=C(\C)CCC(=O)O)C(=O)OC2,11.2,inactive,inactive,inactive,,inactive,inactive,inactive,,inactive,inactive,inactive,,,
CCc1nc(N)nc(N)c1-c1ccc(Cl)cc1,26.9,inactive,inactive,inactive,39.8 µM (active),inactive,inactive,inactive,39.8 µM (active),,,,,,
CCC1C(=O)OCC1Cc1cncn1C (stereo unspecified),-25.5,inactive,inactive,inactive,,inactive,inactive,inactive,,inactive,inactive,inactive,,,
CN(CCOc1ccc(NS(C)(=O)=O)cc1)CCc1ccc(NS(C)(=O)=O)cc1,20.2,inactive,inactive,inactive,,inactive,inactive,inactive,,inactive,inactive,inactive,,,
O=C1[C@H](CC[C@H](O)c2ccc(F)cc2)[C@@H](c2ccc(O)cc2)N1c1ccc(F)cc1,-26.4,inactive,inactive,inactive,28.2 µM (active),inactive,inactive,inactive,28.2 µM (active),,,,,,
COc1ccc(-c2cc(=S)ss2)cc1,-17.7,inactive,inactive,inactive,,inactive,inactive,inactive,,inactive,inactive,inactive,,,
O=C(c1ccc(OCCN2CCCCC2)cc1)c1c(-c2ccc(O)cc2)sc2cc(O)ccc12,-297,,inactive,,0.708 µM (active),inactive,inactive,,,,,,6.31 µM (active),5.02 µM (active),
C=C[C@H]1CN2CC[C@H]1C[C@@H]2[C@@H](O)c1ccnc2ccc(OC)cc12,36.3,inactive,inactive,inactive,20 µM (active),inactive,inactive,inactive,35.5 µM (active),,,,,,
C[C@H]1O[C@H](O[C@H]2[C@H](O)[C@@H](O)[C@@H](O[C@H]3[C@H](O)[C@@H](O)[C@H](O)O[C@@H]3CO)O[C@@H]2CO)[C@H](O)[C@@H](O)[C@@H]1N[C@H]1C=C(CO)[C@@H](O)[C@H](O)[C@H]1O,9.72,inactive,inactive,inactive,,inactive,inactive,inactive,,inactive,inactive,inactive,,,
N[C@@H](Cc1cc(I)c(Oc2cc(I)c(O)c(I)c2)c(I)c1)C(=O)O,-10,inactive,inactive,inactive,,inactive,inactive,inactive,,inactive,inactive,inactive,,,
CN(C/C=C/C#CC(C)(C)C)Cc1cccc2ccccc12,-24.6,inactive,inactive,inactive,28.2 µM (active),inactive,inactive,inactive,35.5 µM (active),,,,,,
CCCCNC(=O)NS(=O)(=O)c1ccc(C)cc1,-19.2,inactive,inactive,inactive,,inactive,inactive,inactive,,inactive,inactive,inactive,,,
CCCN1C[C@H](CSC)C[C@@H]2c3cccc4[nH]cc(c34)C[C@H]21,14.5,inactive,inactive,inactive,11.2 µM (active),,inactive,inactive,7.94 µM (active),,,,,,7.94 µM (active)

Structure (SMILES),efficacy [1] [%],outcome [2],outcome [3],outcome [4],AC50 [5],outcome [6],outcome [7],outcome [8],AC50 [9],outcome [5],outcome [9],outcome [10],AC50 [2],AC50 [4],AC50 [6]
N[C@@H](C(=O)N[C@@H]1C(=O)N2C(C(=O)O)=C(Cl)CS[C@H]12)c1ccccc1,26,inactive,inactive,inactive,,inactive,inactive,inactive,,inactive,inactive,inactive,,,
Cc1[nH]c(=O)c(C#N)cc1-c1ccncc1,-19.3,inactive,inactive,inactive,,inactive,inactive,inactive,,inactive,inactive,inactive,,,
CCN(CC)CCNC(=O)c1cc(Cl)c(N)cc1OC,-12.5,inactive,inactive,inactive,,inactive,inactive,inactive,,inactive,inactive,inactive,,,
C[C@](N)(Cc1ccc(O)c(O)c1)C(=O)O,20.7,inactive,inactive,inactive,15.8 µM (active),,inactive,inactive,22.4 µM (active),,,,,,22.4 µM (active)
CC(C)(O)c1ccccc1CC[C@@H](SCC1(CC(=O)O)CC1)c1cccc(/C=C/c2ccc3ccc(Cl)cc3n2)c1,12.9,inactive,inactive,inactive,,inactive,inactive,inactive,,inactive,inactive,inactive,,,
CCCN(CCC)S(=O)(=O)c1ccc(C(=O)O)cc1,-17.8,inactive,inactive,inactive,,inactive,inactive,inactive,,inactive,inactive,inactive,,,
C=C(c1ccc(C(=O)O)cc1)c1cc2c(cc1C)C(C)(C)CCC2(C)C,22.5,inactive,inactive,inactive,,inactive,inactive,inactive,,inactive,inactive,inactive,,,
Cn1cnc([N+](=O)[O-])c1Sc1ncnc2nc[nH]c12,14.5,inactive,inactive,inactive,,inactive,inactive,inactive,,inactive,inactive,inactive,,,
COc1cc2nc(N3CCN(C(=O)C4CCCO4)CC3)nc(N)c2cc1OC (stereo unspecified),13,inactive,inactive,inactive,35.5 µM (active),inactive,inactive,inactive,28.2 µM (active),,,,,,
C[n+]1ccccc1/C=N/O,-22,inactive,inactive,inactive,,inactive,inactive,inactive,,inactive,inactive,inactive,,,
Cc1onc(-c2c(Cl)cccc2Cl)c1C(=O)N[C@@H]1C(=O)N2[C@@H]1SC(C)(C)[C@@H]2C(=O)O,26.4,inactive,inactive,inactive,,inactive,inactive,inactive,,inactive,inactive,inactive,,,
NC1[C@H]2CN(c3nc4c(cc3F)c(=O)c(C(=O)O)cn4-c3ccc(F)cc3F)C[C@@H]12 (stereo partly specified),-13.1,inactive,inactive,inactive,,inactive,inactive,inactive,,inactive,inactive,,,,
CCCC(=O)Nc1ccc(OCC(O)CNC(C)C)c(C(C)=O)c1 (stereo unspecified),8.06,inactive,inactive,inactive,,inactive,inactive,inactive,,inactive,inactive,inactive,,,
CO[C@@]12[C@H](COC(N)=O)C3=C(C(=O)C(C)=C(N)C3=O)N1C[C@@H]1N[C@@H]12,19.7,inactive,inactive,inactive,,inactive,inactive,inactive,,inactive,inactive,inactive,,,
COc1cc2c(cc1OC)[C@@H]1CC(=O)[C@@H](CC(C)C)CN1CC2,24.3,inactive,inactive,inactive,,inactive,inactive,inactive,,inactive,inactive,inactive,,,
Cc1nccn1CC1CCc2c(c3ccccc3n2C)C1=O (stereo unspecified),-22.2,inactive,inactive,inactive,22.4 µM (active),,inactive,inactive,22.4 µM (active),,,,,,22.4 µM (active)
COC(c1ccccc1)(c1ccccc1)[C@H](Oc1nc(C)cc(C)n1)C(=O)O,-17.9,inactive,inactive,inactive,,inactive,inactive,inactive,,inactive,inactive,inactive,,,
COc1ccc2nc(S(=O)Cc3ncc(C)c(OC)c3C)[nH]c2c1 (stereo unspecified),22.2,inactive,inactive,inactive,,inactive,inactive,inactive,,inactive,inactive,inactive,,,
Cc1cc(C)cc(OCC2CNC(=O)O2)c1 (stereo unspecified),-18.5,inactive,inactive,inactive,,inactive,inactive,inactive,,inactive,inactive,inactive,,,
CC(=O)N(O)CCCCCNC(=O)CCC(=O)N(O)CCCCCNC(=O)CCC(=O)N(O)CCCCCN,-19.8,inactive,inactive,inactive,,inactive,inactive,inactive,,inactive,inactive,inactive,,,
